Experimental findings from PubChem BioAssay (Tox21) are described below.

Experiment [1] is described as follows: Nuclear factor erythroid 2-related factor 2/antioxidant responsive element (Nrf2/ARE) small molecule agonists: qHTS cell viability counter screen in human keratinocytes (AID 1919968; active = well fitted curve in the direction sought with a large enough effect in the repeat runs; an effect the other way counts as inactive or inconclusive; note: nearly all actives have a fitted effect of over 55% in size). In a few lines:
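Seed 1,500 KeratinoSens cells per well, then incubate 5 h at 37 C/5% CO2. Add compounds in DMSO and incubate 23 h. Add CellTiter-Fluor, wait 1 h and read fluorescence.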

The nature of experiment [2]: Nuclear factor erythroid 2-related factor 2/antioxidant responsive element (Nrf2/ARE) small molecule agonists: luciferase reporter gene qHTS assay in human keratinocytes (AID 1919969). Note: nearly all actives have a fitted effect of over 35% in size. Note: potency is the fitted concentration of half-maximal effect.
In experiment [3] the target is KiSS-1 receptor (Homo sapiens) (UniProt Q969F8). The experiment in a line: Human kisspeptin (KISS1R) small molecule agonists, calcium flux assay in KISS1R-HEK293 cells (AID 1920064; active = well fitted curve in the direction sought with a large enough effect in the repeat runs; an effect the other way counts as inactive or inconclusive). In a few lines: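 Cells plated and incubated 18 h; dye added, 1 h at 37 C; compounds in DMSO pinned in; signal read at 480/540 nm every second for 3 min. Each compound tested at 15 concentrations in triplicate.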
Sequence of KiSS-1 receptor (Homo sapiens) (Q969F8 whole entry, looked up): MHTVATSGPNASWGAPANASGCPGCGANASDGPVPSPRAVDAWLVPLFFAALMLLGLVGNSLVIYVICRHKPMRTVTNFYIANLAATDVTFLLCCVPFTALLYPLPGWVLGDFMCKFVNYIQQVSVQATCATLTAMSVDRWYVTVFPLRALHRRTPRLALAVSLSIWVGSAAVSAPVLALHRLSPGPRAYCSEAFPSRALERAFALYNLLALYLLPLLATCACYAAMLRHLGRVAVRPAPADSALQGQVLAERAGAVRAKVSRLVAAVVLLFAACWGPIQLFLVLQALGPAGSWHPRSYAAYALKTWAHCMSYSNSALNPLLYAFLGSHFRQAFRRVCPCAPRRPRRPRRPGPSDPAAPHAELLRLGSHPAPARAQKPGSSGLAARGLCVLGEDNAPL

Experiment [4] in a line: G protein-coupled receptor (GPCR) small molecule agonists, calcium flux assay: HEK293 wild type cell line counter screen (AID 1920065). In a few lines: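 Counter-screen of the Tox21 10K library for non-specific calcium release: dye-loaded cells received compounds in DMSO and were monitored by kinetic fluorescence (480/540 nm, 3 min). Fifteen concentrations, run in triplicate.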
For orientation: Calcium flux is commonly read through the fluorescence of an indicator in the cells.

The nature of experiment [5]: p53 small molecule agonists, cell-based qHTS assay with human liver microsomes (AID 1963577).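 Note: p53 response element beta-lactamase reporter cells with liver microsomes plus NADPH.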 The essentials:
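p53RE-bla cells; 5 h settle, 37 C/5% CO2; cpd + HLM 0.5 mg/mL + NADPH 0.5 mg/mL (final); 16 h 37 C; LiveBLAzer 2 h RT dark; fluorescence readout.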

The nature of experiment [6]: p53 small molecule agonists, cell-based qHTS assay with rat liver microsomes (AID 1963578). In a few lines: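 Rat liver microsome activation: microsomes 0.5 mg/mL, NADPH 0.5 mg/mL final; p53RE-bla cells, 16 h 37 C; LiveBLAzer readout, 2 h RT dark.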
The nature of experiment [7]: p53 small molecule agonists, cell-based qHTS assay with human liver microsomes: qHTS cell viability counter screen (AID 1963579). Note: nearly all actives have a fitted effect of over 45% in size. The essentials:
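Luminescent CellTiter-Glo read-out, 30 min at room temperature, gauged cytotoxicity in p53RE-bla cells exposed 16 h at 37 C to DMSO-dissolved compounds with metabolic activation by human liver microsomes and NADPH, each 0.5 mg/mL final.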

The nature of experiment [8]: p53 small molecule agonists, cell-based qHTS assay with rat liver microsomes: qHTS cell viability counter screen (AID 1963580). Note: nearly all actives have a fitted effect of over 45% in size. In a few lines: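 Intracellular ATP, by CellTiter-Glo luminescence, defines viability. HCT-116 p53RE-bla cells, 4,000 per well, were compound-treated in the presence of rat liver microsomes and NADPH for 16 h at 37 C.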
(In qHTS, concentration-response curves come from the screen itself.)

Experiment [9] is described as follows: p53 small molecule agonists, cell-based qHTS assay: qHTS cell viability counter screen (AID 1963581). Note: nearly all actives have a fitted effect of over 45% in size. The essentials: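 Cells: HCT-116 with p53 response element-driven beta-lactamase. Treatment: 16 h, 37 C, compounds in DMSO. Read: CellTiter-Glo luminescence after 30 min RT.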
Experiment [10] in a line: p53 small molecule agonists, cell-based qHTS assay (AID 1963582; active = well fitted activation curve with a large enough effect in the signal ratio in the repeat runs, not every such curve was filed as active; the % refers to the signal ratio). The essentials: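 Quantitative HTS in p53RE-bla cells: after a 5 h settling period, compounds delivered in DMSO were left on cells for 16 h at 37 C, and reporter induction was measured as fluorescence following 2 h substrate loading.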
In experiment [11] the target is 5-hydroxytryptamine receptor 2A (Homo sapiens) (UniProt P28223). The experiment in a line: 5-hydroxytryptamine receptor 2A (HTR2A) small molecule antagonists, cell-based qHTS assay (AID 1963586). Note: nearly all actives have a fitted effect of over 45% in size. The essentials:
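Antagonist-mode intracellular calcium assay: DOI (4 nM) added after 5 min compound pre-incubation at room temperature to dye-loaded HTR2A-CHO cells. Fluorescence followed for 3 min, sampled every second.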

For experiment [12] the target is unchanged. The experiment in a line: 5-hydroxytryptamine receptor 2A (HTR2A) small molecule agonists, cell-based qHTS assay (AID 1963587). Note: nearly all actives have a fitted effect of over 30% in size. The essentials:
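Kinetic calcium-flux fluorescence (2 min, 1 sec intervals) after compound addition in agonist mode. HTR2A-CHO cells were cultured 18 h, then dye-loaded 1 h at 37 C.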

The target in experiment [13] is Muscarinic acetylcholine receptor M1 (Homo sapiens) (UniProt P11229). Description: Cholinergic receptor muscarinic 1 (CHRM1) small molecule antagonists, cell-based qHTS assay (AID 1963588). Note: nearly all actives have a fitted effect of over 40% in size. In a few lines: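 CHRM1-CHO calcium-flux assay, antagonist mode. Cells were seeded 18 h, dye-loaded 1 h at 37 C and given compound for 5 min at RT, then acetylcholine was added at 50nM. FDSS fluorescence was read 3 min; 15 concentrations, three runs.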
Sequence of Muscarinic acetylcholine receptor M1 (Homo sapiens) (P11229 whole entry, looked up): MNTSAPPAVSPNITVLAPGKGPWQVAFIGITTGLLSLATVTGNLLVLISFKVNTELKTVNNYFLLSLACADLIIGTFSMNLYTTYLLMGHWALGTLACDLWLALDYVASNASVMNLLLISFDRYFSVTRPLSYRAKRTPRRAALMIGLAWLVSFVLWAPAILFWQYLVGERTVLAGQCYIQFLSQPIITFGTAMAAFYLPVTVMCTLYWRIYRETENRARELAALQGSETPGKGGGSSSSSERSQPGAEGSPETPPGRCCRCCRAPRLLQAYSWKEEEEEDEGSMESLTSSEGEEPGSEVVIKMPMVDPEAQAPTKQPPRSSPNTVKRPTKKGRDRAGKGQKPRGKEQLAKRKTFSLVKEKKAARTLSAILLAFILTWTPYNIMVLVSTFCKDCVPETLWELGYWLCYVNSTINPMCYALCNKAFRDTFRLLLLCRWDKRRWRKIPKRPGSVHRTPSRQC

The target is the same in experiment [14]. Description: Cholinergic receptor muscarinic 1 (CHRM1) small molecule agonists, cell-based qHTS assay (AID 1963589). Note: nearly all actives have a fitted effect of over 35% in size. The essentials:
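Agonist-mode qHTS in CHO cells stably carrying human muscarinic M1. Intracellular calcium is tracked by fluorescence every second after compound transfer; each compound runs at 15 concentrations in three independent runs.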

Experiment [15] is described as follows: cAMP Responsive Elements (CRE) small molecule agonists, cell-based qHTS assay (AID 1963590). In a few lines: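 Agonist mode qHTS in CRE-bla HEK 293T cells: compounds dosed from DMSO for 3 h at 37 C/5% CO2, followed by LiveBLAzer B/G FRET substrate for 2 h at room temperature.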
Experiment [16] addresses Beta-2 adrenergic receptor (Homo sapiens) (UniProt P07550). Description: Adrenergic beta2 receptor (ADRB2) small molecule antagonists, cell-based qHTS assay (AID 1963592). Note: series mostly up to about 92 µM; nearly all actives have a fitted effect of over 50% in size. In a few lines: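 Cells (CHO, stable ADRB2 overexpression) incubated 18-20hr at 37C; compounds added from DMSO; agonist mix (1nM isoproterenol, 100uM IBMX, 25uM Ro-20-1724) added; 0.5hr RT; d2-cAMP and anti-cAMP-cryptate added; 1hr RT; 665/615 nm read.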

Experiment [17] shares this target. The experiment in a line: Adrenergic beta2 receptor (ADRB2) small molecule agonists, cell-based qHTS assay (AID 1963593).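 Note: CHO cells stably overexpressing human ADRB2.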 The essentials:
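CHO cells stably over-expressing ADRB2 were plated overnight at 37C, then dosed with compounds plus a stimulation mix containing 100uM IBMX and 25uM Ro-20-1724 for 0.5hr at room temperature. cAMP was measured by HTRF competition, 1hr.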

Experiment [18] addresses D(2) dopamine receptor (Homo sapiens) (UniProt P14416). The experiment in a line: Dopamine D2 receptor (DRD2) small molecule agonists, cell-based qHTS assay (AID 1963594). Note: nearly all actives have a fitted effect of over 35% in size. The essentials: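 cAMP accumulation in DRD2-HEK293 cells measured by HTRF after 1 h detection; compounds added 10 min before NKH477 (200nM […]) forskolin-analogue stimulation, 30 min at room temperature, with Ro20-1724 present at 0.1 mM final.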

Experiment [19] has the same target. Description: Dopamine D2 receptor (DRD2) small molecule antagonists, cell-based qHTS assay (AID 1963595; active = well fitted inhibition curve with a large enough effect in the signal ratio in the repeat runs, with a control signal flat; the % refers to the signal ratio). In a few lines: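 HEK293 cells stably expressing DRD2 were preincubated with 0.1 mM Ro20-1724, then with compound for 10 min at room temperature. Cells were stimulated with 200 nM NKH477 plus 12 nM quinpirole for 30 min, and cAMP was read by HTRF.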
Experiment [20] can be described thus: cAMP Responsive Elements (CRE) small molecule antagonists, cell-based qHTS assay (AID 1963591; active = well fitted inhibition curve with a large enough effect in the signal ratio in the repeat runs, not every such curve was filed as active; the % refers to the signal ratio). The essentials: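 Antagonist mode: test compounds are co-incubated with the adenylyl cyclase activator NKH477 (0.25 uM final) on CRE-bla HEK293T cells for 3 h at 37 °C, followed by LiveBLAzer substrate loading.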

SMILES strings stand for the structures. Values without a mark were called inactive. Inconclusive results are not listed. Active and inactive are the calls of the source. Unless noted, calls come from the whole dose curve.
% is set by controls: 0 for no effect and ±100 for the full control effect.

Sequence of D(2) dopamine receptor (Homo sapiens) (P14416 whole entry, looked up): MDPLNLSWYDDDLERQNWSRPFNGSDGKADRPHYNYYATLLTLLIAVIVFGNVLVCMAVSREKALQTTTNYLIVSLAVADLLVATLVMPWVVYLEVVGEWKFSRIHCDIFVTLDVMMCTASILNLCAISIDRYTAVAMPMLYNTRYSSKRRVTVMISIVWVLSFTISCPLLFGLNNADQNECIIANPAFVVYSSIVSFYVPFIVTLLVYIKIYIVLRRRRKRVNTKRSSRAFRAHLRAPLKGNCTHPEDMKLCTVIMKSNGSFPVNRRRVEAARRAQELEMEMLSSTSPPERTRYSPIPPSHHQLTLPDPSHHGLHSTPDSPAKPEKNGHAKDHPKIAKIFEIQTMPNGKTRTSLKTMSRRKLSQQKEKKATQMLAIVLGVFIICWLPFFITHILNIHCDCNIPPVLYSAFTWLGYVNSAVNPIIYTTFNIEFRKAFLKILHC
Sequence of 5-hydroxytryptamine receptor 2A (Homo sapiens) (P28223 whole entry, looked up): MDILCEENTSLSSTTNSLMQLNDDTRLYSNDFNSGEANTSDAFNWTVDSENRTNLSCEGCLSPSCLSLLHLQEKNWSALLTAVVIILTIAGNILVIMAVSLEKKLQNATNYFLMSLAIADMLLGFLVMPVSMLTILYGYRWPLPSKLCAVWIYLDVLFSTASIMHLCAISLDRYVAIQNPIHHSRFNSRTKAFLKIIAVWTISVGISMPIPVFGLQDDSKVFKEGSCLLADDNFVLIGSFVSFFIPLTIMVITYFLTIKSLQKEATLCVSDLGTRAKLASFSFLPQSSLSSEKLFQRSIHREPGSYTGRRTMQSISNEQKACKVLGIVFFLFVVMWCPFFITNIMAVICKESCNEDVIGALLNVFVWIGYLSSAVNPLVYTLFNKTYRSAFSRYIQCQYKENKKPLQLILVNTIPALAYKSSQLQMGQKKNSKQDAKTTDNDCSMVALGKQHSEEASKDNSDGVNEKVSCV
Sequence of Beta-2 adrenergic receptor (Homo sapiens) (P07550 whole entry, looked up): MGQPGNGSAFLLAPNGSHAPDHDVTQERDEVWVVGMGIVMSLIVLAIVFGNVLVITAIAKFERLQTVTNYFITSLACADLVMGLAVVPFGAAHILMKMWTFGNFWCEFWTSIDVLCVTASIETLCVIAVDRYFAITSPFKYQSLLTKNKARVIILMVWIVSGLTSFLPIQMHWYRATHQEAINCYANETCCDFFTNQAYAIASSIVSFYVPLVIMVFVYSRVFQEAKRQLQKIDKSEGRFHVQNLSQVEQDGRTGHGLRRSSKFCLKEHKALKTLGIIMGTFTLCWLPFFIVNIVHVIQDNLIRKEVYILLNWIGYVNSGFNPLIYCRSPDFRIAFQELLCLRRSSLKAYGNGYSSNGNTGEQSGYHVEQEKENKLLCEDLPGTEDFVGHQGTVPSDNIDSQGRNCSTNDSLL

With `CC(=O)OCCc1ccccc1`, the Potency result in experiment [1], in experiment [2], in experiment [3], in [4], in experiment [5] and in [6] was “inactive” throughout. Moreover, the Potency entry in [7], in experiment [8], in experiment [9], in [10], in experiment [11] and in experiment [12] was “inactive” each time. Further, the Potency result in [13], in experiment [14], in experiment [15], in [16], in experiment [17] and in [18] was “inactive” throughout. Besides, the Potency result in experiment [19] was “inactive”.
As to `CC(=O)CC(=O)Nc1ccccc1C`, the Potency entry in experiment [1], in experiment [2], in experiment [3], in [4], in experiment [5] and in experiment [6] was “inactive” in each case. For the same compound, the Potency entry in experiment [7], in [8], in [9], in experiment [10], in experiment [11] and in experiment [12] was “inactive” throughout. For the same compound, the Potency entry in experiment [14], in experiment [20], in experiment [16], in experiment [17], in experiment [18] and in experiment [19] was “inactive” throughout.
With `N[C@@H](CSSC[C@H](N)C(=O)O)C(=O)O`, the activity change, negative = cytotoxicity in experiment [1] is -0.627% [at 0.349 µM]; in experiment [7], 1.19% [at 0.249 µM]; in experiment [8], -2.37% [at 0.249 µM]; in experiment [9], 0.512% [at 0.249 µM]. The Potency in [2] was 376 nM (active). Also, the activation was -0.737% [at 0.29 µM] in experiment [3]; -0.257% [at 0.217 µM] in experiment [4]; 0.648% [at 0.249 µM] in [5]; -1.5% [at 0.249 µM] in [6]; 2.6% [at 0.249 µM] in experiment [10]; 4.74% [at 0.292 µM] in experiment [12]. The activation in [14] is 1.52% [at 0.29 µM]; in [15], 0.0077% [at 0.349 µM]; in [17], -18.9% [at 0.349 µM]; in [18] it was -4.71% [at 0.349 µM]. Besides, the activity, negative = inhibition in [11] is -6.07% [at 0.233 µM]; in [13] it was 11.3% [at 0.232 µM]. Besides, the activity change, negative = inhibition in [16] was 8.85% [at 0.349 µM]; in experiment [19], 5.54% [at 0.348 µM].
Regarding `C=C(C)C(=O)OC(C)C`, the Potency result in [1], in experiment [2], in experiment [3], in [4], in [5] and in [6] was “inactive” in each case. For the same compound, the Potency entry in experiment [7], in [9], in experiment [10], in [11], in [12] and in experiment [13] was “inactive” throughout. Also, the Potency result in experiment [14], in experiment [15], in experiment [20], in experiment [16], in experiment [17] and in experiment [18] was “inactive” in each case. Moreover, in [19], the Potency entry is “inactive”.
As to `O=Cc1cccc([N+](=O)[O-])c1`, the Potency entry in experiment [1], in experiment [2], in experiment [3], in experiment [4], in experiment [5] and in experiment [6] was “inactive” each time. Moreover, the Potency entry in experiment [7], in experiment [8], in experiment [9], in experiment [11], in experiment [12] and in [13] was “inactive” in each case. In addition, the Potency result in [14], in [15], in experiment [16], in experiment [17], in experiment [18] and in experiment [19] was “inactive” throughout.
As to `O=C(/N=N/C(=O)OCc1ccccc1)OCc1ccccc1`, the Potency entry in experiment [1], in experiment [2], in [3], in experiment [4], in experiment [5] and in [6] was “inactive” throughout. Besides, the Potency result in experiment [7], in [8], in [9], in [10], in experiment [11] and in experiment [12] was “inactive” throughout. The Potency result in experiment [13], in [15], in [20], in experiment [16], in [17] and in experiment [18] was “inactive” in each case. Also, the Potency entry in [19] was “inactive”.
Consider `CCCCCCOC(=O)CC`, for which the Potency result in [1], in experiment [2], in experiment [3], in [4], in experiment [5] and in experiment [6] was “inactive” throughout. The Potency entry in experiment [7], in experiment [8], in experiment [9], in [10], in [11] and in experiment [12] was “inactive” throughout. For the same compound, the Potency result in [13], in experiment [14], in experiment [15], in experiment [17] and in experiment [19] was “inactive” each time.
